Laboratory results from PubChem BioAssay (NCATS).
Results filed as inconclusive are left out. Calls of active or inactive are those of the source. Calls follow the shape of the dose curve; as a rule, active = well fitted curve in the direction sought with a large enough effect; inconclusive = small, poorly fitted or top-dose-only effect, or another doubt; inactive = no such curve, though single readings can be large; an effect the other way counts as inactive or inconclusive.

How the values were obtained:
[1] = Quantitative High-Throughput drug screen in 47 multiple myeloma cell lines against the NCATS MIPE library collection: KHM11_PLB cell viability assay (AID 1918962); settings: KHM11 myeloma cell viability, CellTiter-Glo ATP luminescence, 48 h; series mostly up to 45.8 µM; also: nearly all actives have a fitted effect of over 35% in size
Procedure, shortened: (§1)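 Viability readout: CellTiter-Glo luminescence following 5 min room-temperature incubation with reagent. Prior exposure: 48 h, 37C, humidified 5% CO2, 500 cells per well.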

[2] = Quantitative High-Throughput drug screen in 47 multiple myeloma cell lines against the NCATS MIPE library collection: JIM3_ECACC cell viability assay (AID 1918963; also: nearly all actives have a fitted effect of over 35% in size); settings: JIM3 myeloma viability, CellTiter-Glo ATP, 48 h; series mostly up to 45.8 µM
Procedure, shortened: as §1

[3] = Quantitative High-Throughput drug screen in 47 multiple myeloma cell lines against the NCATS MIPE library collection: JIM1_ECACC cell viability assay (AID 1918964); settings: JIM1 myeloma viability, CellTiter-Glo ATP luminescence, 48 h; series mostly up to 45.8 µM
Procedure, shortened: (§2)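 We plated 500 myeloma cells per well, pinned in MIPE 4.0 compounds, and incubated for 48 hours at 37C. ATP was then quantified with CellTiter-Glo, with DMSO and media-only wells defining 100% and 0%.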

[4] = Quantitative High-Throughput drug screen in 47 multiple myeloma cell lines against the NCATS MIPE library collection: INA6_PLB cell viability assay (AID 1918965; also: nearly all actives have a fitted effect of over 55% in size); settings: INA6 myeloma viability, CellTiter-Glo ATP luminescence, 48 h; series mostly up to 45.8 µM
Procedure, shortened: (§3)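 Approved and investigational drugs from MIPE 4.0 were added by pin tool to 500 cells per well. After 48 hours at 37C, ATP-based CellTiter-Glo luminescence indicated remaining viability.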

[5] = Quantitative High-Throughput drug screen in 47 multiple myeloma cell lines against the NCATS MIPE library collection: JJN3_DSMZ cell viability assay (AID 1918966; also: nearly all actives have a fitted effect of over 50% in size); settings: JJN3 myeloma cells viability, CellTiter-Glo ATP, 48 h; series mostly up to 45.8 µM
Procedure, shortened: as §2

[6] = Quantitative High-Throughput drug screen in 47 multiple myeloma cell lines against the NCATS MIPE library collection: H1112_PLB cell viability assay (AID 1918967; also: nearly all actives have a fitted effect of over 30% in size); settings: H1112 myeloma cells viability, ATP luminescence, 48 h; series mostly up to 45.8 µM
Procedure, shortened: as §2

[7] = Quantitative High-Throughput drug screen in 47 multiple myeloma cell lines against the NCATS MIPE library collection: KMS27_JCRB cell viability assay (AID 1918970); settings: KMS27 myeloma cells, CellTiter-Glo ATP viability, 48 h; series mostly up to 45.8 µM; also: nearly all actives have a fitted effect of over 30% in size
Procedure, shortened: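 Viability inhibition screen, 48 h compound exposure, luminescent ATP read-out.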

[8] = Quantitative High-Throughput drug screen in 47 multiple myeloma cell lines against the NCATS MIPE library collection: KMS12BM_JCRB cell viability assay (AID 1918971); settings: KMS12BM myeloma viability, CellTiter-Glo ATP, 48 h; series mostly up to 45.8 µM; also: nearly all actives have a fitted effect of over 35% in size
Procedure, shortened: (§4)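 CellTiter-Glo luminescence (ATP) after 48 h compound exposure, 37C/5% CO2; 500 cells/well; MIPE 4.0 approved/investigational drugs pinned in; DMSO = 100%, media only = 0% viability.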

[9] = Quantitative High-Throughput drug screen in 47 multiple myeloma cell lines against the NCATS MIPE library collection: KMS12PE_JCRB cell viability assay (AID 1918972); settings: KMS12PE myeloma viability, CellTiter-Glo ATP, 48 h; series mostly up to 45.8 µM; also: nearly all actives have a fitted effect of over 30% in size
Procedure, shortened: as §3

[10] = Quantitative High-Throughput drug screen in 47 multiple myeloma cell lines against the NCATS MIPE library collection: KMS20_JCRB cell viability assay (AID 1918973); settings: CellTiter-Glo ATP, 48 h; series mostly up to 45.8 µM; also: nearly all actives have a fitted effect of over 45% in size
Procedure, shortened: as §2

[11] = Quantitative High-Throughput drug screen in 47 multiple myeloma cell lines against the NCATS MIPE library collection: KMS21BM_JCRB cell viability assay (AID 1918974); settings: ATP luminescence, 48 h; viability: at 45.8 µM (top of the series) unless noted
Procedure, shortened: as §2

[12] = Quantitative High-Throughput drug screen in 47 multiple myeloma cell lines against the NCATS MIPE library collection: KMS26_JCRB cell viability assay (AID 1918975); settings: KMS26 myeloma cells viability, CellTiter-Glo ATP, 48 h; series mostly up to 45.8 µM; also: nearly all actives have a fitted effect of over 45% in size
Procedure, shortened: as §4

[13] = Quantitative High-Throughput drug screen in 47 multiple myeloma cell lines against the NCATS MIPE library collection: MMM1_PLB cell viability assay (AID 1918976); settings: MMM1 myeloma cells viability, CellTiter-Glo, 48 h; series mostly up to 45.8 µM; also: nearly all actives have a fitted effect of over 35% in size
Procedure, shortened: (§5)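 MIPE 4.0 approved/investigational drugs; 500 cells/well; 48 h 37 °C humidified 5% CO2; CTG luminescence readout; DMSO = 100%, media = 0% viability.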

[14] = Quantitative High-Throughput drug screen in 47 multiple myeloma cell lines against the NCATS MIPE library collection: MOLP8_DSMZ cell viability assay (AID 1918977); settings: MOLP8 myeloma viability, CellTiter-Glo ATP luminescence, 48 h; series mostly up to 45.8 µM; also: nearly all actives have a fitted effect of over 45% in size
Procedure, shortened: as §5

[15] = Quantitative High-Throughput drug screen in 47 multiple myeloma cell lines against the NCATS MIPE library collection: NCIH929_DSMZ cell viability assay (AID 1918978); settings: NCI-H929 myeloma viability, CellTiter-Glo ATP, 48 h; series mostly up to 45.8 µM; also: nearly all actives have a fitted effect of over 35% in size
Procedure, shortened: as §5

[16] = Quantitative High-Throughput drug screen in 47 multiple myeloma cell lines against the NCATS MIPE library collection: OCIMY1_PLB cell viability assay (AID 1918979); settings: OCI-MY1 myeloma viability, CellTiter-Glo ATP, 48 h; series mostly up to 45.8 µM; also: nearly all actives have a fitted effect of over 35% in size
Procedure, shortened: as §5

[17] = Quantitative High-Throughput drug screen in 47 multiple myeloma cell lines against the NCATS MIPE library collection: MM1S_ATCC cell viability assay (AID 1918980); settings: MM1S myeloma viability, CellTiter-Glo ATP luminescence, 48 h; series mostly up to 45.8 µM; also: nearly all actives have a fitted effect of over 45% in size
Procedure, shortened: as §5

[18] = Quantitative High-Throughput drug screen in 47 multiple myeloma cell lines against the NCATS MIPE library collection: MM1R_ATCC cell viability assay (AID 1918981); settings: MM1R multiple myeloma cells, CellTiter-Glo viability, 48 h; series mostly up to 45.8 µM; also: nearly all actives have a fitted effect of over 35% in size
Procedure, shortened: as §5

[19] = Quantitative High-Throughput drug screen in 47 multiple myeloma cell lines against the NCATS MIPE library collection: Karpas25_ECACC cell viability assay (AID 1918968; also: nearly all actives have a fitted effect of over 35% in size); settings: Karpas25 myeloma viability, CellTiter-Glo ATP, 48 h; series mostly up to 45.8 µM
Procedure, shortened: as §2

[20] = Quantitative High-Throughput drug screen in 47 multiple myeloma cell lines against the NCATS MIPE library collection: LP1_DSMZ cell viability assay (AID 1918982); settings: LP1 myeloma viability, CellTiter-Glo ATP luminescence, 48 h; series mostly up to 45.8 µM; also: nearly all actives have a fitted effect of over 35% in size
Procedure, shortened: as §5

Measured: Potency
Potency is read from the fitted curve at half-maximal effect.

Nc1cc(C(F)(F)F)c(-c2cc(N3CCOCC3)nc(N3CCOCC3)n2)cn1
active: [1] 1050 nM | [2] 743 nM | [3] 46.9 nM | [4] 1320 nM | [5] 3720 nM | [6] 743 nM | [7] 209 nM | [8] 1050 nM | [9] 418 nM | [10] 1180 nM | [11] 418 nM | [12] 2090 nM | [13] 526 nM | [14] 1050 nM | [15] 209 nM | [16] 469 nM | [17] 235 nM | [18] 1180 nM

Cc1[nH]nc2ccc(-c3cncc(OC[C@@H](N)Cc4ccccc4)c3)cc12
active: [1] 235 nM | [2] 2090 nM | [3] 1870 nM | [4] 935 nM | [5] 1180 nM | [6] 1870 nM | [19] 2960 nM | [7] 2090 nM | [9] 833 nM | [10] 1180 nM | [11] 935 nM | [12] 2640 nM | [13] 2960 nM | [14] 526 nM | [15] 1480 nM | [16] 6620 nM | [17] 935 nM | [18] 1320 nM | [20] 4180 nM

C[C@@H](Oc1cc(-c2cnn(C3CCNCC3)c2)cnc1N)c1c(Cl)ccc(F)c1Cl
active: [1] 3720 nM | [2] 8330 nM | [3] 3720 nM | [4] 4690 nM | [5] 8330 nM | [6] 11800 nM | [19] 2350 nM | [7] 26400 nM | [8] 16600 nM | [9] 6620 nM | [11] 8330 nM | [12] 14800 nM | [13] 9350 nM | [14] 13200 nM | [15] 3320 nM | [16] 20900 nM | [17] 18700 nM | [18] 14800 nM | [20] 14800 nM

O=C(NC1CCNCC1)c1[nH]ncc1NC(=O)c1c(Cl)cccc1Cl
active: [1] 235 nM | [2] 526 nM | [3] 264 nM | [4] 590 nM | [5] 187 nM | [6] 1050 nM | [19] 372 nM | [7] 526 nM | [8] 235 nM | [9] 935 nM | [10] 469 nM | [11] 118 nM | [12] 187 nM | [13] 418 nM | [14] 148 nM | [15] 418 nM | [16] 2640 nM | [17] 105 nM | [18] 296 nM | [20] 264 nM

CNC(=O)c1ccc(N2C(=S)N(c3cnc(C#N)c(C(F)(F)F)c3)C(=O)C23CCC3)cc1F
active: [1] 2090 nM | [2] 2960 nM | [3] 1870 nM | [4] 2090 nM | [5] 3320 nM | [6] 833 nM | [19] 743 nM | [7] 4690 nM | [8] 13200 nM | [9] 2960 nM | [10] 2350 nM | [12] 1480 nM | [15] 332 nM | [17] 132 nM | [18] 1050 nM

CC(C)c1ccc(Cn2ccc3c4c(N)nc(NC5CC5)nc4ccc32)cc1
active: [1] 14800 nM | [2] 148 nM | [3] 1870 nM | [4] 1480 nM | [5] 8330 nM | [6] 9350 nM | [7] 372 nM | [9] 833 nM | [10] 3720 nM | [11] 1320 nM | [12] 10500 nM | [13] 16600 nM | [14] 13200 nM | [15] 13200 nM | [16] 14800 nM | [17] 10500 nM | [18] 9350 nM | [20] 4690 nM

COc1cc2c(Oc3ccc(-c4cnc(Nc5ccc(F)cc5)n(C)c4=O)cc3F)ccnc2cc1OCCCN1CCOCC1
active: [1] 8330 nM | [2] 5900 nM | [3] 1180 nM | [4] 14800 nM | [5] 11800 nM | [6] 14800 nM | [19] 1870 nM | [7] 1180 nM | [8] 20900 nM | [9] 1870 nM | [10] 2960 nM | [12] 18700 nM | [13] 4690 nM | [14] 18700 nM | [15] 2640 nM | [16] 11800 nM | [17] 9350 nM | [18] 3720 nM | [20] 11800 nM

O=C(CCCCCCC(=O)Nc1ccc([C@H]2O[C@@H](CSc3nc(-c4ccccc4)c(-c4ccccc4)o3)C[C@@H](c3ccc(CO)cc3)O2)cc1)NO
active: [1] 14800 nM | [2] 23500 nM | [4] 5260 nM | [5] 13200 nM | [6] 13200 nM | [19] 9350 nM | [10] 6620 nM | [12] 23500 nM | [13] 13200 nM | [14] 14800 nM | [15] 9350 nM | [16] 18700 nM | [17] 9350 nM | [18] 16600 nM | [20] 11800 nM
inactive: [3] | [7] | [9]
